In PubChem BioAssay (EPA / NIEHS):
Calls of active or inactive are those of the source. Rule for the calls: active = hit-call score of the fitted dose curve at least 0.9, where 1 is the maximum; inactive = score below 0.9.

Assays:
Settings in all cases: mRNA level, 48 h; actives raise or lower the signal
[1] = read-out: CYP2C9 (gene 1559); assay: LTEA_HepaRG_CYP2C9: Life Technologies and Expression Analysis (LTEA) Assay for CYP2C9 using HepaRG (AID 2283484)
Method in brief: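 Differentiated human HepaRG cells were exposed 48 h in serum-free induction medium to eight half-log concentrations up to 100 uM in 0.5% DMSO. CYP2C9 mRNA was measured by qRT-PCR, normalized to ACTB, GAPDH and POLR2A, and fitted bidirectionally against DMSO.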

[2] = read-out: CYP2E1 (gene 1571); assay: LTEA_HepaRG_CYP2E1: Life Technologies and Expression Analysis (LTEA) Assay for CYP2E1 using HepaRG (AID 2283485)
Method in brief: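 Human liver line HepaRG, plated 48 h, then serum-free induction medium + chemical x 48 h; 8-pt CRC from 100 uM, half-log, 0.5% DMSO, n=2. Readout: CYP2E1 mRNA qRT-PCR vs ACTB/GAPDH/POLR2A; bidirectional fit vs DMSO.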

[3] = read-out: CYP4A11 (gene 1579); assay: LTEA_HepaRG_CYP4A11: Life Technologies and Expression Analysis (LTEA) Assay for CYP4A11 using HepaRG (AID 2283486)
Method in brief: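 CYP4A11 transcript levels were quantified by TaqMan qRT-PCR after HepaRG human liver cells were treated for 48 hours with test chemicals (top 100 uM, half-log dilutions, 0.5% DMSO). Gain or loss of signal was fitted relative to DMSO.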

[4] = read-out: Cytochrome P450 3A4 (Homo sapiens) (UniProt P08684); assay: LTEA_HepaRG_CYP3A4: Life Technologies and Expression Analysis (LTEA) Assay for CYP3A4 using HepaRG (AID 2283487)
Method in brief: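 In a human hepatic line (HepaRG), duplicate wells were treated 48 h with up to 100 uM chemical in half-log dilutions. Endpoint: CYP3A4 mRNA induction or loss relative to 0.5% DMSO vehicle, by qRT-PCR.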

[5] = read-out: DNA damage-inducible transcript 3 (DDIT3), DDIT3 (gene 1649); assay: LTEA_HepaRG_DDIT3: Life Technologies and Expression Analysis (LTEA) Assay for DNA damage-inducible transcript 3 (DDIT3) using HepaRG (AID 2283488)
Method in brief: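 HepaRG plated 48 h, switched to serum-free induction medium, dosed 48 h (100 uM top, half-log, 8 pts, 0.5% DMSO, n=2); RNA isolated; DDIT3 by qRT-PCR; bidirectional curve fit vs DMSO.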

[6] = read-out: Pro-epidermal growth factor (Homo sapiens) (UniProt P01133); assay: LTEA_HepaRG_EGF: Life Technologies and Expression Analysis (LTEA) Assay for Epidermal growth factor (EGF) using HepaRG (AID 2283489)
Method in brief: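 qRT-PCR readout of EGF transcript after 48 h chemical exposure of HepaRG cells; eight concentrations from 100 uM down in half-log steps, duplicate wells, 0.5% DMSO vehicle. Bidirectional curve fitting against DMSO baseline.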

[7] = read-out: Early growth response protein 1 (EGR1) transcription factor, EGR1 (gene 1958); assay: LTEA_HepaRG_EGR1: Life Technologies and Expression Analysis (LTEA) Assay for Early growth response protein 1 (EGR1) transcription factor using HepaRG (AID 2283490)
Method in brief: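 Differentiated human HepaRG cells in serum-free induction medium were exposed in duplicate for 48 h to eight concentrations (top 100 uM, half-log steps) in 0.5% DMSO. EGR1 mRNA was quantified by qRT-PCR, normalized to ACTB, GAPDH and POLR2A, and fitted bidirectionally versus DMSO.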

[8] = read-out: Ezrin (EZR), EZR (gene 7430); assay: LTEA_HepaRG_EZR: Life Technologies and Expression Analysis (LTEA) Assay for Ezrin (EZR) using HepaRG (AID 2283491)
Method in brief: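 Gain or loss of EZR mRNA is scored relative to 0.5% DMSO in human HepaRG cultures treated 48 h with test chemicals in duplicate, eight half-log concentrations from 100 uM.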

[9] = read-out: Cytochrome P450 3A7 (Homo sapiens) (UniProt P24462); assay: LTEA_HepaRG_CYP3A7: Life Technologies and Expression Analysis (LTEA) Assay for CYP3A7 using HepaRG (AID 2283492)
Method in brief: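 CYP3A7 transcript levels were read by TaqMan qRT-PCR on Fluidigm arrays after 48 h chemical exposure of human HepaRG cells, with housekeeping-gene normalisation. Eight half-log concentrations up to 100 uM in 0.5% DMSO were tested in duplicate.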

[10] = read-out: CYP3A5 (gene 1577); assay: LTEA_HepaRG_CYP3A5: Life Technologies and Expression Analysis (LTEA) Assay for CYP3A5 using HepaRG (AID 2283493)
Method in brief: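 HepaRG plated 48 h, switched to serum-free induction medium, chemicals added 48 h (max 100 uM, half-log, 0.5% DMSO). RNA isolated; CYP3A5 by TaqMan qRT-PCR. Gain/loss vs DMSO.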

Measured: AC50

Cytochrome P450 3A7 (Homo sapiens), sequence (P24462 whole entry, looked up): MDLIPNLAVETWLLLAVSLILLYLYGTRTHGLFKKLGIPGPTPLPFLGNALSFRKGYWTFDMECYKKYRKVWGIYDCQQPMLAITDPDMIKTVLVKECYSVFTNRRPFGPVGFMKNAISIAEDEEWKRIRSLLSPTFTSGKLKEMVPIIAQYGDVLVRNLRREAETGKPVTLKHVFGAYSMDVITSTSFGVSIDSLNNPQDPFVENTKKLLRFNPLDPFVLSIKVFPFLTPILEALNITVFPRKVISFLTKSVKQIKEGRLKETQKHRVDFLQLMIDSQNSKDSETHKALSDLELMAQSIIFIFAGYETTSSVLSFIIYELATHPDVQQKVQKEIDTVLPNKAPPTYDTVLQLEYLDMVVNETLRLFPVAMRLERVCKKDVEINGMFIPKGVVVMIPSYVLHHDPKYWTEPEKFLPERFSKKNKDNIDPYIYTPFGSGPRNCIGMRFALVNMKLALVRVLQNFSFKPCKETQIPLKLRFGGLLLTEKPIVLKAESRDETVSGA
Cytochrome P450 3A4 (Homo sapiens), sequence (P08684 whole entry, looked up): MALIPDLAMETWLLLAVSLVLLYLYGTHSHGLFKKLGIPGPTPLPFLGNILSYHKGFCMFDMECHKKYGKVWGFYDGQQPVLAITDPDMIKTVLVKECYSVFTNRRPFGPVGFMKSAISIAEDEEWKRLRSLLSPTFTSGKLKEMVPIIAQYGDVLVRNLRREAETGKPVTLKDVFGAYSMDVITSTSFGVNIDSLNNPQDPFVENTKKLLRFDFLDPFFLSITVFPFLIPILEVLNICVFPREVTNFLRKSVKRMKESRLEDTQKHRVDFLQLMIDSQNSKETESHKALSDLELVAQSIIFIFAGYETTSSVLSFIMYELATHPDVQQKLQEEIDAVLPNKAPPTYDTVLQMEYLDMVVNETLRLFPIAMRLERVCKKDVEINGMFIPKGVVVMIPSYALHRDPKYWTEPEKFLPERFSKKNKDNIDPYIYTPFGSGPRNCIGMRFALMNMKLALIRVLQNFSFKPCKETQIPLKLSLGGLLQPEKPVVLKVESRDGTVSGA

CCOC(=O)c1ccccc1C(=O)OCC
inactive: all assays above

CC(C)(C)OOC(C)(C)C
inactive: all assays above

CCCN(CCC)c1c([N+](=O)[O-])cc(C(C)C)cc1[N+](=O)[O-]
active: [1] 12.7 µM | [2] 67 µM | [3] 81.2 µM | [6] 29 µM
not listed: [4]
inactive: all other assays above

CCCCCCCc1ccc(O)cc1
inactive: all assays above

ClC(Cl)(Cl)c1ccccc1
inactive: all assays above

CSC(C)(C)C=NO
inactive: all assays above

CCN(CC)c1ccccc1
inactive: all assays above

CCC1(c2ccccc2)C(=O)N=C(O)NC1=O (centres undefined)
active: [4] 50 µM | [9] 41.3 µM
not listed: [3]
inactive: all other assays above

Cc1ccc(O)cc1C
inactive: [5] | [6] | [7] | [8]

O=P(Oc1ccccc1)(Oc1ccccc1)Oc1ccccc1
inactive: [1] | [6] | [7] | [8]
active: [2] 26.2 µM | [4] 3.44 µM | [5] 75.4 µM | [9] 12.6 µM

CCOS(=O)(=O)OCC
inactive: all assays above

Cc1cccc(N)c1
not listed: [6]
inactive: all other assays above

CC(Cl)(Cl)C(=O)O
inactive: all assays above

O=[N+]([O-])c1ccccc1
not listed: [6]
inactive: all other assays above

CCNc1nc(Cl)nc(NC(C)(C)C)n1
active: [2] 26.6 µM | [3] 9.92 µM | [4] 2.11 µM
inactive: all other assays above

Cc1ccc([N+](=O)[O-])cc1C
inactive: all assays above

ClC(Cl)c1ccccc1
inactive: all assays above

COCCOCCO
not listed: [4] | [9]
inactive: all other assays above

[N-]=[N+]=[N-]
active: [1] 78.6 µM | [2] 67.1 µM | [3] 70.6 µM | [5] 76.4 µM | [8] 50 µM
inactive: [4] | [6] | [7] | [9] | [10]

CC(Cc1ccc(OCC(=O)O)cc1)NCC(O)c1csc(C(F)(F)F)n1 (centres undefined)
not listed: [5]
inactive: all other assays above

CCC(C)(C)c1ccc(O)cc1
inactive: all assays above

Nc1cc2c3c(c1)C(c1ccccc1)=N[C@@H](NC(=O)c1cccnc1)C(=O)N3CC2
active: [2] 12.2 µM | [3] 50 µM | [4] 7.78 µM | [9] 5.11 µM
inactive: all other assays above

CC(C)(C)c1ccc(O)cc1
inactive: [5] | [6] | [7] | [8]
